Screening data: PubChem, National Center for Advancing Translational Sciences (NCATS)
A selection: hits, their analogues and other compounds. The true share with any hit is near 2.6%.
Cruzain Triton – cruzain (T. cruzi) inhibition with detergent; Potency, µM, hits mostly inhibitors; AID 1478; purified cruzain, Z-FR-AMC fluorescence, 0.01% Triton; actives 0.43% (n = 200,000); also: nearly all actives have a fitted effect of over 40% in size
Target sequence (P25779 123-467 limits assumed): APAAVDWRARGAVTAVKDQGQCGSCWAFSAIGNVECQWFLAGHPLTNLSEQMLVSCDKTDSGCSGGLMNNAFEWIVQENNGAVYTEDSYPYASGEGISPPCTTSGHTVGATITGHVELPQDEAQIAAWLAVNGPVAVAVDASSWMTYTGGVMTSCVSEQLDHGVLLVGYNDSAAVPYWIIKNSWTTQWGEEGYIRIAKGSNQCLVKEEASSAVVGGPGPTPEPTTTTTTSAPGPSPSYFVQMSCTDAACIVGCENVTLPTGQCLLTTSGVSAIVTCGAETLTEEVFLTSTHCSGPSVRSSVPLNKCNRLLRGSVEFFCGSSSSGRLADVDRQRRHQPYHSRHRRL
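Detergent-containing run (0.01% Triton X-100) in acetate buffer pH 5.5 with 5 mM DTT: enzyme at 1.5 nM final, 15 min compound preincubation at room temperature, then 2 uM Z-FR-AMC substrate. Activity taken as 60 s fluorescence increase at 360/450 nm.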
Cruzain noTriton – inhibitors of Trypanosoma cruzi cruzain without detergent; actives 2.3% (n = 200,000); Potency, µM, actives largely listed as inhibitors; AID 1476; purified cruzain, Z-FR-AMC fluorescence, no detergent; P25779; also: nearly all actives have a fitted effect of over 40% in size
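Detergent-free condition (0.00005% Triton X-100) in acetate buffer pH 5.5 with DTT. 1.5 nM enzyme and compound were pre-mixed 15 min, then 2 uM Z-FR-AMC substrate added; reaction progress from fluorescence change between first and third reads (60 s).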
Of the large screens only hits and unclear results are named; the others gave an inactive call. Calls follow the shape of the dose curve; as a rule, active = well fitted curve in the direction sought with a large enough effect; inconclusive = small, poorly fitted or top-dose-only effect, or another doubt; inactive = no such curve, though single readings can be large; an effect the other way counts as inactive or inconclusive.

CCOc1ccc(Nc2oc(-c3ccc(COc4ccc(C)cc4)o3)nc2C#N)cc1	Cruzain noTriton 3.16µM
COc1cc(C(=O)Nc2ccc3oc(-c4ccccc4)nc3c2)cc(OC)c1OC	Cruzain noTriton inconclusive
CCn1cc(C(=O)NCc2ccccc2Cl)c(=O)c2cc(S(=O)(=O)N3CCc4ccccc4C3)ccc21	Cruzain noTriton 13µM
COc1cc(Nc2nc3ccc(Cl)cc3nc2-n2nc(C)cc2C)cc(OC)c1	none
O=S(=O)(c1ccccc1)N1CCC[C@@]2(CCN(c3cccc(-c4ccccc4)c3)C2)C1	Cruzain noTriton 4µM
CC1Cc2ccccc2N1C(=O)CSc1nnc(NC(=O)Cc2cccs2)s1 (configuration not stated)	Cruzain Triton 16µM, Cruzain noTriton 25µM
Cc1nc(/N=C(\N)NC(=O)c2ccccc2)nc2ccccc12	none
Cc1csc(NC(=O)c2cc([N+](=O)[O-])cc([N+](=O)[O-])c2)n1	none
CC(C)(C)OC(=O)N1CCC[C@H]1C(O)(c1ccccc1)c1ccccc1	none
CCn1ccc2cc(S(=O)(=O)N3CCCN(C(=O)NCCOC)CC3)ccc21	none
O=c1[nH]c(CN2CCN(c3ccccc3)CC2)nc2scc(-c3ccccc3)c12	Cruzain noTriton inconclusive
CCOc1ccc(-c2nnc(SCC(=O)Nc3cc(C)ccc3OC)o2)cc1	Cruzain Triton 31.6µM, Cruzain noTriton inconclusive
Cc1ccc(S(=O)(=O)N2CCCCC2)cc1NC(=O)COC(=O)CNC(=O)c1cc(Cl)cc([N+](=O)[O-])c1	Cruzain Triton 10µM, Cruzain noTriton 20µM
CCc1nnc(NC(=O)c2ccc(N3C(=O)CCC3=O)cc2)s1	none
Cc1cccc(Cn2cc3c(=O)n(CC(=O)Nc4cccc(C)c4C)nc-3c3cc(F)ccc32)c1	none
CCc1ccc(NC(=O)CS(=O)CC(=O)NC(C)CCc2ccco2)cc1 (configuration not stated)	Cruzain noTriton 25.1µM
CCOC(=O)c1cc(-c2ccc(N)cc2)sc1N	Cruzain noTriton 32µM
CC1(C)C(=O)C(c2ccccc2)=C2CN3C(=O)N(CCc4ccccc4)C(=O)C3(Cc3ccccc3)C=C21 (configuration not stated)	none
COc1cccc(C2C(C(N)=O)=C(C)Nc3ncnn32)c1 (configuration not stated)	none
O=C(c1cc(-c2cccs2)nc2ccccc12)N1CCN(S(=O)(=O)c2ccccc2)CC1	Cruzain noTriton inconclusive
Cc1ccc(Nc2sc(C(=O)c3ccccc3)c(N)c2C(=O)Nc2ccc(Cl)cc2)cc1	Cruzain noTriton inconclusive
COc1ccc(-n2c(=O)c(CCc3ccccc3)nc3cnc(N4CCOCC4)nc32)cc1	none
CCc1ccc(/C=N/NC(=O)c2cc(-c3ccccc3OC)nc3ccccc23)s1	none
N=C(N)SCc1cccc(-c2nc3ccccc3c(=O)o2)c1	none
Cc1ccc(Cn2c(CN3CCC(C(=O)NCc4cccnc4)CC3)cc3ccccc32)cc1	none
CC(C)Oc1cccc(-n2c(CCc3c[nH]c4ccc(Br)cc34)nc3ccccc3c2=O)c1	Cruzain noTriton 31.6µM
C#CCOCCCC(=O)O	none
Cc1ccc2cccc(NC(=O)c3ccc(-c4ccc(Cl)cc4Cl)o3)c2n1	none
COc1cc(-c2noc(-c3ccc(NC4CCCC4)c([N+](=O)[O-])c3)n2)cc(OC)c1OC	Cruzain noTriton inconclusive
CCCCc1cc(=O)oc2cc(OCc3nn[nH]n3)c(Cl)cc12	none
O=C(Nc1ccccc1N1CCCC1)c1cc2ccccc2o1	none
CN1CCN(c2ncc3nc(-c4ccc(Cl)cc4)c(=O)n(C)c3n2)CC1	Cruzain noTriton inconclusive
COc1ccc(C)cc1NC(=O)C(OC(=O)CNC(=O)c1cccc(F)c1)c1ccccc1 (configuration not stated)	Cruzain Triton inconclusive, Cruzain noTriton 12.6µM
Cc1ccccc1CN1CCc2nc(Nc3ccc4c(c3)OCCO4)ncc2C1	Cruzain noTriton inconclusive
O=C(CSc1nc2ccccc2s1)N1c2ccccc2Sc2ccccc21	Cruzain noTriton 15.8µM
COCCCNC(=O)C1CCN(c2cc(C)nc3c(-c4ccc(Cl)cc4)c(C)nn23)CC1	none
COc1ccc(NS(=O)(=O)c2ccc(-n3nnc4ccccc43)c([N+](=O)[O-])c2)cc1	Cruzain noTriton inconclusive
COc1cccc(-c2cc(C(F)(F)F)n3nc(C)c(-c4ccccc4)c3n2)c1	none
O=C(Nc1nc(-c2ccccc2)c(C(=O)c2ccccc2)s1)c1ccc(S(=O)(=O)N2CCCCC2)cc1	Cruzain noTriton 7.94µM
Cc1ccc(Nc2ncc(C(=O)N3CCN(c4cccc(Cl)c4)CC3)c3ccccc23)cc1Cl	Cruzain noTriton 7.94µM
CC(C)Cn1c(=O)c2ccccc2n2c(CCC(=O)Nc3ccc(F)c(F)c3)nnc12	none
N#Cc1ccc(-c2ccccc2)nc1SCC(=O)c1cccc(Cl)c1	Cruzain noTriton 13µM
COc1ccc(N=c2oc3cc(O)ccc3cc2C(=O)NCC2CCCO2)cc1 (configuration not stated)	none
CC(=O)c1c(C)[nH]c(C(=O)COC(=O)CNS(=O)(=O)c2ccccc2)c1C	none
COc1cc(OC)c2c(C)c(CC(=O)N3CCCCC3)c(=O)oc2c1	none
Cc1ccc(Cn2ccc(NC(=O)c3cc(-c4ccccc4)on3)n2)cc1	none
Cc1ccc(C)c(NS(=O)(=O)c2cc3c(cc2Cl)NC(=O)CO3)c1	none
